Experimental data published in the supplement of paper PMC6897291.

System: RIVA
Assay: growth inhibition by drug plus 177Lu-lilotomab satetraxetan (1 - RLU/untreated control) (fraction); higher = stronger inhibition
Conditions: 177Lu-lilotomab satetraxetan 0.5 ug/ml
Procedure: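 RIVA (RI-1) ABC-DLBCL cells were pretreated or not for 18 h with 0.5 ug/ml 177Lu-lilotomab satetraxetan (600 MBq/mg), washed and seeded (3000 cells/well) on 384-well plates pre-printed with the Selleck Cambridge Cancer Compound library. Viability was read by RealTime-Glo luminescence on days 3-6 after seeding. Effect = 1 - RLU/mean RLU of the 48 untreated no-drug control wells per plate; Bliss score = (M-E)/(1-Fa).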

With `O=C1c2ccccc2-c2nc3nonc3nc21` the “growth inhibition by drug plus 177Lu-lilotomab satetraxetan” value (“growth inhibition” below) (10 nM, time (day): 3) was 0.417, the “growth inhibition” value (10 nM, time (day): 4) was 0.519 and the “growth inhibition” value (10 nM, time (day): 5) was 0.528. For the same molecule, the “growth inhibition” value (10 nM, time (day): 6) was 0.542, the “growth inhibition” value (100 nM, time (day): 3) was 0.116 and the “growth inhibition” value (100 nM, time (day): 4) was 0.288. The “growth inhibition” value (100 nM, time (day): 5) was 0.31 and the “growth inhibition” value (100 nM, time (day): 6) was 0.332.
In the case of `CC[C@]1(O)C[C@@H]2CN(CCc3c([nH]c4ccccc34)[C@@](C(=O)OC)(c3cc4c(cc3OC)N(C)[C@H]3[C@@](O)(C(=O)OC)[C@H](OC(C)=O)[C@]5(CC)C=CCN6CC[C@]43[C@@H]65)C2)C1` [Vinblastine], the “growth inhibition” value (10 nM, time (day): 3) is reported as 0.383, the “growth inhibition” value (10 nM, time (day): 4) is reported as 0.503 and the “growth inhibition” value (10 nM, time (day): 5) is reported as 0.523. For the same molecule, the “growth inhibition” value (10 nM, time (day): 6) was 0.53, the “growth inhibition” value (100 nM, time (day): 3) was 0.574 and the “growth inhibition” value (100 nM, time (day): 4) was 0.643. For the same molecule, the “growth inhibition” value (100 nM, time (day): 5) was 0.659 and the “growth inhibition” value (100 nM, time (day): 6) was 0.668.
`O=C1NC(=O)/C(=C\c2cccc(C(F)(F)F)c2)S1` was tested, and the “growth inhibition” value (10 nM, time (day): 3) was 0.418, the “growth inhibition” value (10 nM, time (day): 4) was 0.47 and the “growth inhibition” value (10 nM, time (day): 5) was 0.492. For the same molecule, the “growth inhibition” value (10 nM, time (day): 6) was 0.508, the “growth inhibition” value (100 nM, time (day): 3) was 0.391 and the “growth inhibition” value (100 nM, time (day): 4) was 0.456. The “growth inhibition” value (100 nM, time (day): 5) was 0.458 and the “growth inhibition” value (100 nM, time (day): 6) was 0.45.
For `CNC(=O)c1cc(COc2nnc(Nc3ccc(Cl)cc3)c3ccoc23)ccn1` [Telatinib (BAY 57-9352)], the “growth inhibition” value (10 nM, time (day): 3) was 0.351, the “growth inhibition” value (10 nM, time (day): 4) was 0.487 and the “growth inhibition” value (10 nM, time (day): 5) was 0.503. For the same molecule, the “growth inhibition” value (10 nM, time (day): 6) was 0.502, the “growth inhibition” value (100 nM, time (day): 3) was 0.316 and the “growth inhibition” value (100 nM, time (day): 4) was 0.416. For the same molecule, the “growth inhibition” value (100 nM, time (day): 5) was 0.413 and the “growth inhibition” value (100 nM, time (day): 6) was 0.391.
In the case of `COc1c(C)c2c(c(O)c1C/C=C(\C)CCC(=O)OCCN1CCOCC1)C(=O)OC2` [Mycophenolate mofetil (CellCept)], the “growth inhibition” value (10 nM, time (day): 3) is reported as 0.413, the “growth inhibition” value (10 nM, time (day): 4) is reported as 0.511 and the “growth inhibition” value (10 nM, time (day): 5) is reported as 0.534. For the same molecule, the “growth inhibition” value (10 nM, time (day): 6) was 0.55, the “growth inhibition” value (100 nM, time (day): 3) was 0.554 and the “growth inhibition” value (100 nM, time (day): 4) was 0.581. For the same molecule, the “growth inhibition” value (100 nM, time (day): 5) was 0.583 and the “growth inhibition” value (100 nM, time (day): 6) was 0.539.
